Molecules are shown by their SMILES. The campaign covered roughly 360,000 compounds. About 6,200 (1.7%) were called active.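 Rule for the calls: active = inhibition of at least 50% at 20 µM; inactive = the rest.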 This excerpt belongs to a sample that is enriched for actives.

The nature of this assay: Peg3 promoter-driven luciferase inhibitors, primary screen, cell-based, HeLa, luciferase luminescence (AID 588405). To be noted: HeLa PEG-Prom luciferase reporter, overnight, at 20 µM, hits give high values.
The inhibition is the change of the read-out against control, counted positive when it falls. Regarding `O=C(CSc1nc(Nc2ccccc2)nc(N2CCOCC2)n1)Nc1cc(Cl)ccc1O`, the inhibition is 86.5% (active).

For `CC1(Oc2ccc(Cl)cc2)CCN(Cc2csc3ccccc23)C1` (stereo not drawn), the inhibition was -17.9% (inactive).

Regarding `CCc1nc2c(OCCOc3ccccc3)cccn2c1N(C)C(=O)c1cccs1`, the inhibition was 30.3% (inactive).

For `CCC(=O)N1CCCC1(C)C(=O)Nc1ccc2c(c1)CCN2C(C)=O` (stereo not drawn), the inhibition was 4.54% (inactive).

`Brc1ccc(Nc2c3c(nc4ncnn24)CCC3)cc1`: the inhibition was 22.3% (inactive).

Take `O=C(NCC1CCCO1)c1cc2c([nH]c3ccccc32)c(-c2ccc(F)cc2)n1` (stereo not drawn): the inhibition is 61.3% (active).

`c1ccc(C(=NNc2nc3ccccc3s2)c2ccccn2)cc1`: the inhibition is 60.3% (active).

Regarding `Cc1cc(NC(=O)CSc2nc(C(C)C)nc3sc4c(c23)CCC(C)C4)no1` (stereo not drawn), the inhibition was -3.65% (inactive).

In the case of `CCCOc1ccc(F)cc1-c1cc(C(=O)Nc2ccc(F)c(Cl)c2)[nH]n1`, the inhibition was 25.8% (inactive).

`CCCCC(=O)N(C)c1c(CC)nc2c(OCc3ccc(Cl)cc3Cl)cccn12`: the inhibition is 39% (inactive).

`CCCC(=O)N1CCC1(C)C(=O)NCc1ccc(C(C)C)cc1` (stereo not drawn): the inhibition was 1.21% (inactive).

With `N#CCCN(C(=O)COC(=O)C1CCN(c2ccc(C(F)(F)F)cn2)CC1)c1ccc(F)cc1`, the inhibition was -15.9% (inactive).

On to `O=c1[nH]nc(SCCS(=O)(=O)c2ccc(F)cc2)n1-c1ccccc1C(F)(F)F`, for which the inhibition is -139% (inactive).

For `Cc1ccc(-c2nn(-c3ccccc3)cc2/C=C2\SC(=S)N(CCCCCC(=O)O)C2=O)o1`, the inhibition was -22.9% (inactive).

Consider `CCOc1ccc(N(CC(=O)NCC2CCCO2)S(=O)(=O)c2ccc(C)cc2)cc1` (stereo not drawn), for which the inhibition was 14.4% (inactive).

Take `CC12CCC(=O)C=C1CCC1C2C(O)CC2(C)C1CCC2(O)C(O)CO` (stereo not drawn): the inhibition is 10.9% (inactive).

Regarding `Cc1cccc(N2CC(C(=O)Nc3ccccc3N3CCCC3)CC2=O)c1C` (stereo not drawn), the inhibition was 20.1% (inactive).

In the case of `O=C1NC[C@@H](c2ccccc2)OC(=O)[C@H](Cc2ccc(F)cc2)CC/C=C/C[C@H]1CC(=O)N(CCO)Cc1ccccc1`, the inhibition is 54.9% (active).

For the compound `CCN1CCN(CCNC(=O)c2ccc(/C=C3/Sc4ccccc4N(Cc4cccc(C)c4)C3=O)cc2)CC1`, the inhibition is 103% (active).

On to `CCOC(=O)C1=CC[C@@H](c2ccccc2)N(S(=O)(=O)c2ccc(C)cc2)[C@H]1c1ccc(CC)cc1`, for which the inhibition is 13% (inactive).

For the compound `CC1(C(=O)Nc2cccc3c2CCCC3)CCN1C(=O)C1(c2ccccc2)CC1` (stereo not drawn), the inhibition is 11.5% (inactive).

In the case of `CC1C(C)N(C(=O)CCl)c2ccccc2N1C(=O)CCl` (stereo not drawn), the inhibition was 99.2% (active).

Regarding `COc1ccc(-c2cc(-c3ccc(N)cc3)nc(N)c2C#N)cc1OC`, the inhibition is 28.4% (inactive).

Turning to `CCc1nc2ccc(C(=O)N3CCN(S(=O)(=O)CC)CC3)cn2c1N(C=O)CCC(C)C`, the inhibition is -6.03% (inactive).

On to `Clc1ccc2nc(-c3ccccc3)nc(C(Cl)Cl)c2c1`, for which the inhibition was 107% (active).

As for `NC(N)=N/N=C/c1ccc(OCc2ccc(Cl)cc2Cl)cc1`, the inhibition is 99.3% (active).

Take `CC(=O)c1cc(CN2CCC(C(=O)Nc3cccc(-c4cscn4)c3)CC2)cs1`: the inhibition is 2.3% (inactive).

As for `CCN(CC)S(=O)(=O)c1ccc(NC(=O)c2cnc(C)cn2)cc1`, the inhibition was -6.33% (inactive).

Turning to `CSc1ccc(CN2CCC2(C)C(=O)Nc2ccc(C)c(O)c2)cc1` (stereo not drawn), the inhibition is -4.73% (inactive).

For the compound `CC(C)Cn1cc(-c2cncc3nccn23)cn1`, the inhibition was 5.62% (inactive).

Consider `Cc1cccnc1C(NC(=O)C1CCN(Cc2ccc(Cl)c(Cl)c2)CC1)c1ccc(Cl)cc1` (stereo not drawn), for which the inhibition was 2.43% (inactive).

As to `Nc1ncnc2c1ncn2[C@@H]1O[C@H](C(=O)NS(=O)(=O)c2c(Cl)nc3sccn23)[C@@H](O)[C@H]1O`, the inhibition is 8.22% (inactive).

As to `CCC(=O)c1ccc(OCC(=O)Nc2ccc(N3CCCCC3)cc2)cc1`, the inhibition is -13.9% (inactive).

Consider `O=C(NCc1cccnc1)c1cc(C2CCCN(C(=O)CCCc3ccccc3)C2)on1` (stereo not drawn), for which the inhibition is -7.2% (inactive).

In the case of `CCCC(O)(c1ccc(OC)cc1)C(CN(C)C)c1ccccc1` (stereo not drawn), the inhibition is 7.67% (inactive).

Take `CC(=O)Nc1cccc(Nc2ccc(C#N)cc2)c1`: the inhibition was -24.3% (inactive).

On to `C[C@@H]1CN([C@@H](C)CO)C(=O)CCCn2cc(nn2)CO[C@H]1CN(C)S(=O)(=O)c1ccc(-n2cccn2)cc1`, for which the inhibition is -0.13% (inactive).

Turning to `CCCCC[C@@H]1C=C(C(=O)OCC)[C@H](c2ccccc2)N1S(=O)(=O)c1ccc(C)cc1`, the inhibition is 12.8% (inactive).

As for `O=C(CN1C(=O)NC2(CCOc3ccccc32)C1=O)NCc1ccc(F)cc1` (stereo not drawn), the inhibition was 20.2% (inactive).

`Cc1cc(Br)cn2c(Cc3cccc(F)c3)c(-c3cccc(Br)c3)nc12`: the inhibition was 33.6% (inactive).

In the case of `CC(=O)OC[C@@H]1CN(Cc2ccccc2)C[C@H](n2cnc3c(NCc4ccco4)ncnc32)O1`, the inhibition is 4.43% (inactive).

Turning to `Fc1ccc(-c2ccc(NCCN3CCOCC3)nn2)cc1`, the inhibition is -96.4% (inactive).

Take `NCCCC[C@@H]1NC(=O)[C@H](CCC(=O)O)NC(=O)c2cc([N+](=O)[O-])cc(I)c2NCC[C@@H](C(N)=O)NC1=O`: the inhibition is 4.12% (inactive).

Turning to `COc1cccc(-c2cc3nc(NCCOc4ccccc4Cl)n(C)c(=O)c3s2)c1`, the inhibition is -22% (inactive).

`COc1cccc(CNc2nc(NCc3cccs3)nc3ccsc23)c1`: the inhibition was 57.2% (active).

Turning to `COc1ccc(-c2nc3ccc(Br)cn3c2Cc2ccc(C)cc2)cc1OC`, the inhibition was -58.2% (inactive).

For `CCOc1ccc(CCN2C(=S)N([C@@H](CC(C)C)CN3CCC[C@@H]3CN3C(=S)NC[C@@H]3Cc3ccc(O)cc3)C[C@@H]2CC(C)C)cc1`, the inhibition was 14.2% (inactive).

For `COc1ccc(N(C)C(=O)CCS(=O)(=O)c2cccc3nsnc23)cc1`, the inhibition was -4.4% (inactive).

Regarding `CCOC(=O)c1c(NC(=O)CCl)sc(C(=O)N(CC)CC)c1C`, the inhibition is 67.2% (active).

With `CCOC(=O)c1c(NC(=O)c2ccc(S(=O)(=O)N(C)CC3CCCO3)cc2)sc2c1CC(C)(C)NC2(C)C` (stereo not drawn), the inhibition was 85.8% (active).

Consider `COc1cc(OC)nc(N/N=C(\c2ccccc2)c2ccncc2)n1`, for which the inhibition is -16.6% (inactive).

Turning to `CCOC(=O)C1=C(CN2CCc3ccccc32)NC(=O)NC1c1cccc([N+](=O)[O-])c1` (stereo not drawn), the inhibition is 43.4% (inactive).

`CC(=O)Nc1cc(-c2ccc(N3CCN(C)CC3)cc2)cn2c(-c3ccc(F)cc3)cnc12`: the inhibition was -24.9% (inactive).

Regarding `CCc1nc2ccc(C(=O)Nc3cc(-c4ccccc4)ccc3OC)cn2c1N(CC)CC(=O)N(C)C`, the inhibition was -22.1% (inactive).

For `CC(=O)Nc1ccc(NC(=O)C(C)OC(=O)c2ccccc2C(=O)c2ccc(Cl)c([N+](=O)[O-])c2)cc1` (stereo not drawn), the inhibition is 93.7% (active).

`Cc1cc(Br)ccc1NC(=O)c1cnc(N2CCN(c3ccccn3)CC2)c2ccccc12`: the inhibition was 64.2% (active).

As for `C=CC(=O)Nc1ccc(Nc2ccnc(Nc3ccc(N4CCN(C)CC4)cc3)n2)cc1`, the inhibition is 20.3% (inactive).

For the compound `O=C(N=C1SC2CS(=O)(=O)CC2N1c1cc(Cl)ccc1Cl)C1CC1` (stereo not drawn), the inhibition was 3.34% (inactive).

Turning to `O=CNc1cc(-c2ccc(C(=O)N3CCOCC3)cc2)cn2c(-c3ccc(F)cc3)cnc12`, the inhibition is 38.7% (inactive).

For `O=c1[nH]c2ccc(S(=O)(=O)N3CCCC3)cc2[nH]1`, the inhibition was 3.24% (inactive).

As for `CSc1ncnc2c1ncn2CCCNCC1CCCCC1`, the inhibition is -12.2% (inactive).

For `CCOC(=O)C1(Cc2ccccc2C)CCCN(C(=O)c2ccc(COC)o2)C1` (stereo not drawn), the inhibition is -235% (inactive).

As for `CSc1nc(-c2ccccc2)nc(C(Cl)Cl)n1`, the inhibition is 98.3% (active).

Turning to `CCS(=O)(=O)N1CCC(N2CCN(c3ccccc3)CC2)CC1`, the inhibition was 52% (active).

For `CCCC[C@@H]1CN=C(N)N1CCc1cccc(F)c1`, the inhibition is 2.77% (inactive).

As to `COc1ccc(-c2cc(C(=O)NCCCN3CCCC3=O)c3ccccc3n2)cc1OC`, the inhibition is -2.28% (inactive).

With `COc1ccc(Cl)cc1NC(=O)CCS(=O)(=O)c1ccc(Br)cc1`, the inhibition was 21.8% (inactive).

Regarding `Fc1cccc(Cc2c(-c3cccc(Cl)c3)nc3ccc(Br)cn23)c1`, the inhibition was -153% (inactive).

Turning to `O=C1CCNCCN1[C@H](CO)Cc1ccccc1`, the inhibition is 3.53% (inactive).

`O=S1(=O)C[C@@H](N2CCN(CCO)CC2)[C@H](COCc2ccccc2)N1`: the inhibition is -0.57% (inactive).

Turning to `Cc1cccc2cc(CN(Cc3cccs3)C(=S)NCc3ccco3)c(=O)[nH]c12`, the inhibition was 4.8% (inactive).

For `CC(C)OCCCNC(=O)CN1C(=O)/C(=C/c2ccccc2F)Oc2ccccc21`, the inhibition was 4.52% (inactive).

Turning to `CCCCN(C=O)c1c(CC)nc2c(OCCC3CCCCC3)cccn12`, the inhibition was 18.3% (inactive).

Turning to `Cc1cc(Br)ccc1NC(=O)CCCOc1cc(=O)n(C)c2ccccc12`, the inhibition is -16.6% (inactive).

With `Cc1cc(Br)cn2c(Cc3ccccc3C(F)(F)F)c(C3CCCCC3)nc12`, the inhibition is 5.05% (inactive).

With `CCOc1cc(N2CCOCC2)c(OCC)cc1NC(=O)COC(=O)[C@H](Cc1c[nH]c2ccccc12)NC(C)=O`, the inhibition was 22.9% (inactive).

For the compound `O=c1[nH]c(=S)[nH]c(O)c1/C=C1\C=Nc2ccccc21`, the inhibition is 60.8% (active).

For the compound `O=C(Nc1ccc(S(=O)(=O)Nc2nccs2)cc1)c1cc(-c2ccncc2)nc2ccccc12`, the inhibition is 11.9% (inactive).

Regarding `CCN(CC)S(=O)(=O)c1ccc(NC(=O)c2cccnc2Cl)c(NC(=O)c2cccnc2Cl)c1`, the inhibition is 104% (active).

For `O=S1(=O)CCN(C2CCCCCCCCCCC2)CC1`, the inhibition was 0.61% (inactive).

Consider `CCN1CCCC1CNC(=O)c1cc2c(=O)n(C)c3ccccc3c2n1C` (stereo not drawn), for which the inhibition was -10.3% (inactive).

Consider `Cc1ccc(NC(=S)NC(NC(=O)Cc2cccc3ccccc23)C(Cl)(Cl)Cl)cc1` (stereo not drawn), for which the inhibition was 105% (active).

As to `Cc1ccc(-c2cnc(C(O)c3cccc(C)c3C)[nH]2)cc1` (stereo not drawn), the inhibition is -14.4% (inactive).

For `O=C(c1[nH]ncc1-c1ccc(Cl)cc1)C1CO1` (stereo not drawn), the inhibition was 52% (active).

Take `CCOC(=O)Nc1sc(C(=O)N(C)C)c(C)c1C(=O)OCC`: the inhibition is 16.3% (inactive).

For the compound `COc1ccccc1-c1nn(Cc2ccccc2)cc1C(=O)N1CCN(c2ncccn2)CC1`, the inhibition was 33.2% (inactive).

Regarding `CC(C)c1cccc(-c2csc(C(O)c3ccccc3)n2)c1` (stereo not drawn), the inhibition was -103% (inactive).

With `CCOc1cc2[nH]c(=S)n(Cc3ccc(C(=O)NCCOC)cc3)c(=O)c2cc1OCC`, the inhibition is 9.27% (inactive).

With `Cc1occc1C(=O)N/N=C/c1ccc(-c2cccc([N+](=O)[O-])c2)o1`, the inhibition was -11.9% (inactive).

Take `O=C(NCCCN1CCCCC1)c1ccc2c(c1)NC(=O)C(N1CCOCC1)S2` (stereo not drawn): the inhibition is -8.33% (inactive).

With `CCCc1nc(NCc2ccc3c(c2)OCO3)c2nnn(Cc3ccccc3Cl)c2n1`, the inhibition is 1.34% (inactive).

In the case of `O=C(/C=C/c1ccc([N+](=O)[O-])o1)NNC(=O)c1ccc(F)cc1`, the inhibition was 99.4% (active).

Take `COc1ccc(Cl)cc1-c1cc(C(=O)Nc2cc(OC)c(OC)c(OC)c2)[nH]n1`: the inhibition was 33.8% (inactive).
